This note sets out measurements from PubChem BioAssay (NCI).

Assay [1] can be described thus: NCI Yeast Anticancer Drug Screen. Data for the rad50 strain (AID 155).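 Note: 0% = growth of vehicle-only cultures of the same strain.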 The settings on record: S. cerevisiae rad50 strain growth inhibition; at 50.0 µM; hits give high values. The method in brief:
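Readout: growth inhibition relative to vehicle-treated cultures. Compound exposure was carried out in a genetically defined yeast strain deficient in DNA damage repair.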

A short description of assay [2]: NCI Yeast Anticancer Drug Screen. Data for the mec2-1 strain (AID 157). Particulars: S. cerevisiae mec2-1 strain, at 50.0 µM, hits give high values. The method in brief:
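Mutant yeast (mec2-1) grown with compound; growth inhibition relative to vehicle control reported.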

Assay [3] is described as follows: NCI Yeast Anticancer Drug Screen. Data for the sgs1 mgt1 strain (AID 161).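 Note: 0% = growth of cultures given vehicle only.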 Particulars: S. cerevisiae sgs1 mgt1 strain, at 50.0 µM, hits give high values. Summed up: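 Compounds are added to genetically altered yeast, and growth is compared with cultures given vehicle alone to give percent inhibition.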
Assay [4] in a line: NCI Yeast Anticancer Drug Screen. Data for the cln2 rad14 strain (AID 165).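 Note: 0% = growth equal to vehicle treated cultures.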 Particulars: S. cerevisiae cln2 rad14 strain, at 50.0 µM, hits give high values. The method in brief: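 Readout is yeast growth inhibition versus vehicle-treated controls, using a strain with cln2 and rad14 alterations exposed to compound.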
Assay [5] is described as follows: NCI Yeast Anticancer Drug Screen. Data for the bub3 strain (AID 167). The settings on record: S. cerevisiae bub3 mutant strain, at 50.0 µM, hits give high values. Summed up: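 Readout: yeast growth inhibition, expressed relative to vehicle-only wells. The test organism is a mutant strain from a panel with lesions in DNA repair or checkpoint genes.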
A short description of assay [6]: NCI Yeast Anticancer Drug Screen. Data for the mlh1 rad18 strain (AID 175). Particulars: S. cerevisiae mlh1 rad18 strain growth inhibition; at 50.0 µM; hits give high values. Summed up:
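Genetically defined yeast (DNA repair-deficient) exposed to compounds; growth inhibition determined relative to vehicle.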

Structures are written as SMILES. The panel holds about 79,000 compounds, 15% with a hit somewhere; the sample as a whole holds those more often. Values without a mark were called inactive. Active and inactive are the calls of the source. Cut-off read from the data, not from the text of the source: active = growth inhibition above about 70%; inactive = the rest.

`CCC1(CC)SCc2nc3ccccc3n21`: the growth inhibition in assay [1] was 23%; in assay [2], 18.2%; in assay [3] it was 58.3%; in assay [4] it was 29.3%; in assay [5], 58.8%; in assay [6], 42.3%.

Consider `CC(=O)NC(c1ccc(Cl)cc1)(c1ccc(Cl)cc1)C(Cl)(Cl)Cl`, for which the growth inhibition in assay [1] was -18.6%; in assay [2], -35%; in assay [3], -7.4%; in assay [4], 8.5%; in assay [5] it was 10.4%; in assay [6] it was -3.25%.

Turning to `C=C[C@]1(C)CC(=O)C(C(C)C=O)[C@]12C(=O)Oc1cccc(C)c1C2=O` (stereo not given in full), the growth inhibition in assay [1] is 63.9%; in assay [2], 85.5% (active); in assay [3], 79% (active); in assay [4], 58.1%; in assay [5], 71.8% (active); in assay [6], 86.7% (active).

For the compound `O=C1C(=Cc2ccc([N+](=O)[O-])cc2)C(=O)c2ccccc21`, the growth inhibition was 28.9% in assay [1]; 36.6% in assay [2]; 22.1% in assay [3]; 24.1% in assay [4]; 0.15% in assay [5]; 85.5% (active) in assay [6].

As to `CC1(C)OC[C@@H](N)[C@@H](O)CO1`, the growth inhibition in assay [1] is -9.35%; in assay [2], 12.6%; in assay [3], 0.05%; in assay [4] it was -31.9%; in assay [5], 0.55%; in assay [6], 1.95%.

`CC1=CC2(C)Cc3cc(C)cc(C)c3S(=O)(=O)C2C(C(=O)O)=C1` (stereo not given): the growth inhibition was -11% in assay [1]; -30.4% in assay [2]; -13.9% in assay [3]; -13.5% in assay [4]; -14.8% in assay [5]; -15.2% in assay [6].

Turning to `CC(C)(C)c1onc2c1C(=O)c1ccccc1-2`, the growth inhibition in assay [1] was -3.7%; in assay [2], -2.55%; in assay [3] it was 1.35%; in assay [4] it was -5.9%; in assay [5], 25.9%; in assay [6], -2.75%.

Take `CC(=N\N=C\c1ccccn1)/C(C)=N/N=C(C)/C(C)=N/N=C(C)/C(C)=N/N=C/c1ccccn1`: the growth inhibition in assay [1] is 31.7%; in assay [2], 22.2%; in assay [3], 21.4%; in assay [4], 14.2%; in assay [5], 15.2%; in assay [6], -34%.

Take `COC(=O)N[C@H](C(=O)O)C(C)O[Si](C)(C)C(C)(C)C` (stereo not given in full): the growth inhibition in assay [1] was -16.2%; in assay [2], -14%; in assay [3], -52.6%; in assay [4], 8.2%; in assay [5], -33%; in assay [6], -34.5%.

With `CC(=O)n1cc2cc([N+](=O)[O-])ccc2n1`, the growth inhibition in assay [1] was -13.4%; in assay [2] it was -13.6%; in assay [3] it was -1.15%; in assay [4], -91.8%; in assay [5], -1%; in assay [6], -17.1%.

In the case of `O=C(Nc1ccccc1Br)c1cccc([N+](=O)[O-])c1O`, the growth inhibition in assay [1] is 37.5%; in assay [2], 35.2%; in assay [3], 45.5%; in assay [4], 38.2%; in assay [5], 29.4%; in assay [6] it was 37.1%.

Take `CCC(C(=O)O)C1=CCCCC1` (stereo not given): the growth inhibition was 15.7% in assay [1]; -13.6% in assay [2]; 16.2% in assay [3]; 16.1% in assay [4]; -14.2% in assay [5]; 4.45% in assay [6].

With `O=S1(=O)c2ccccc2N(O)C2=NCCN21`, the growth inhibition in assay [1] was -50.1%; in assay [2] it was -46.7%; in assay [3] it was -65.8%; in assay [4] it was -6.35%; in assay [5] it was -30.9%; in assay [6], -33.9%.

For the compound `O=C1OC(=O)C2C1C1c3ccccc3C2(Br)c2ccccc21` (stereo not given), the growth inhibition in assay [1] was -3.15%; in assay [2], 13.7%; in assay [3], -0.45%; in assay [4], -6.05%; in assay [5], 3.55%; in assay [6], 7.65%.

For `Cc1ccc(-c2cn3c(nc4ccccc43)c(C)n2)cc1`, the growth inhibition is -27.5% in assay [1]; 5.5% in assay [2]; 15.3% in assay [3]; -7.95% in assay [4]; 13% in assay [5]; -29.5% in assay [6].

As to `O=C(O)Cc1ccc(-c2ccccc2)[nH]1`, the growth inhibition in assay [1] is 3.35%; in assay [2] it was -14.7%; in assay [3], 3.25%; in assay [4], -25.8%; in assay [5] it was -17.1%; in assay [6] it was -12%.

In the case of `COc1cc(C=O)ccc1OC(=O)Nc1cc(Cl)ccc1C`, the growth inhibition was 6.6% in assay [1]; 6.7% in assay [2]; 10.8% in assay [3]; 5.75% in assay [4]; 13.2% in assay [5]; 8.85% in assay [6].

`NC1(c2ccccc2)C2CC3CC(C2)CC1C3` (stereo not given): the growth inhibition in assay [1] was 14.1%; in assay [2], 1%; in assay [3] it was -9.1%; in assay [4] it was -48.8%; in assay [5], 7.25%; in assay [6] it was 3.7%.

On to `C[C@H](CCC(=O)O)[C@H]1CC[C@H]2[C@@H]3[C@@H](O)C[C@@H]4C[C@H](O)CC[C@]4(C)[C@H]3C[C@H](O)[C@]12C`, for which the growth inhibition in assay [1] is -3.3%; in assay [2] it was -7.05%; in assay [3], 11.1%; in assay [4], -20.6%; in assay [5] it was -14.7%; in assay [6], 7.8%.

Consider `c1ccc(Sc2cccc3c(-c4ccccc4)c4cccc5c4c(c23)C[S+]5c2ccccc2)cc1` (stereo not given), for which the growth inhibition was 98.5% (active) in assay [1]; 99.1% (active) in assay [2]; 99.2% (active) in assay [3]; 98.5% (active) in assay [4]; 98.6% (active) in assay [5]; 98.8% (active) in assay [6].
